Source: PubChem (National Center for Advancing Translational Sciences (NCATS))
Shown is part of a subset that was picked to be rich in hits.
Pf Dd2 growth: Plasmodium falciparum Dd2 growth inhibition; P. falciparum Dd2 growth, SYBR Green, 72 h; Potency, µM (top dose mostly 28.9 µM), actives largely listed as inhibitors; hit rate 4.3% among 120,000; AID 1347417; active = well fitted inhibition curve with a large enough effect; also: nearly all actives have a fitted effect of over 65% in size
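Readout: SYBR Green fluorescence, 485 nm excitation, 535 nm emission, after ~16 h lysis at 37C. Before that, Dd2-infected red cells (2.5% hematocrit) grew 72 h with compound, 29 uM top final concentration.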
Large screens that a line does not name were inactive.

COc1cc2[nH]c(=O)n(Cc3ccc(C(=O)N4CCN(c5ccc(Cl)cc5)CC4)cc3)c(=O)c2cc1OC	none
Cc1nn(C)c2nc(N3CCC(C#N)(c4ccccc4)CC3)sc12	none
O=C(CSc1nc2c([nH]c3ccccc32)c(=O)n1-c1ccc(Cl)cc1)c1ccccc1	none
Cc1cc(-n2c(C)nc3ccccc3c2=O)ccc1NC(=O)c1cccc([N+](=O)[O-])c1	Pf Dd2 growth 8.9µM
CCCCN(CC)CCCNC(=O)c1cn(CC)c2ccc(S(=O)(=O)N3CCc4ccccc4C3)cc2c1=O	Pf Dd2 growth 10µM
Cc1ccc(C)c(N2CCN(C(=O)c3ccc4[nH]c(C)c(C)c4c3)CC2)c1	none
CNC(=O)[C@@H]1C[C@H](Oc2cccnc2)CN1S(=O)(=O)c1cccs1	none
CC(C)OCCCNC(=O)C1CC(=O)N(c2n[nH]c3cc(Br)ccc23)C1 (centres undefined)	none
CN1CCC(NC(=O)c2n[nH]c3c2CN(C(=O)c2ccccc2Br)CC3)CC1	none
CC(C)(C)c1ccc(C(=O)Nc2ccc(NC(=O)c3ccc(Cl)c(Cl)c3)cc2)cc1	none
N#Cc1ccc(C(=O)N2CCCCCCNC(=O)[C@@H]3C[C@@H](c4nc(Cc5ccccc5)no4)C[C@@H]32)cc1	Pf Dd2 growth 11µM
CCOc1ccc(CNC(=O)c2cc3c(=O)n(C)c4ccccc4c3s2)cc1	none
CC(c1cccs1)N(C)Cc1cccc2ccccc12 (centres undefined)	Pf Dd2 growth 13µM
Cc1ccc(-c2nnc(Nc3ccc(Cl)c(Cl)c3)c3ccccc23)cc1S(=O)(=O)N(C)C	Pf Dd2 growth 10µM
CNCc1ccccc1-c1ccccc1	Pf Dd2 growth 11µM
COc1ccc(CCN2CC(NCc3ccc(-n4cccn4)cc3)CC2=O)cc1 (centres undefined)	none
COC(=O)[C@H](NC(=O)[C@@]1(O)C[C@@H](O)[C@H](O)[C@@H](NC(=O)Nc2ccc(C(C)=O)cc2)C1)C(C)C	none
NCc1ccccc1-c1cccc(Cl)c1	Pf Dd2 growth 8.9µM
O=C(COc1ccc(F)cc1)NCCc1noc(-c2ccncc2)n1	none
Cc1ccc(CNC(=O)CC2CCCN(c3cn[nH]c(=O)c3)C2)cc1 (centres undefined)	none
CC(=O)Nc1cccc(NC(=O)CSc2ccc(-c3sc(-c4ccccc4)nc3C)nn2)c1	Pf Dd2 growth 8.9µM
O=C(Cc1ccc(F)cc1)N1CCN(c2cc(C(F)(F)F)ncn2)CC1	none
Cc1ccc(C(=O)N2CCCN(S(C)(=O)=O)C(c3ccccc3)CC(=O)NCC2)cn1 (centres undefined)	none
COc1ccc(C(=O)N2[C@@H]3CC[C@H]2CC(NC(=O)c2ccncc2)C3)cn1 (some centres undefined)	none
O=C(Nc1ccc(Cl)cc1Cl)c1ccnc2[nH]ccc12	none
CCc1nc2c(c(-c3ccc(OC)cc3)n1)CCN(C(=O)c1ccccn1)CC2	none
CN1[C@@H](CCC(=O)NCc2ccccc2)CNC(=O)[C@@H]2[C@H]1CCN2Cc1ccc(O)cc1	none
O=C(CC1COCCN1S(=O)(=O)c1ccccc1)NCc1ccccn1 (centres undefined)	none
COc1cccc(CN2CCC(Oc3ccc(C(=O)NC4CCCC4)cc3Cl)CC2)c1	Pf Dd2 growth 11µM
COCCCN1C(=O)CC(CC(=O)N2CCC(C(O)c3ccccc3)CC2)(c2ccccc2C)C1=O (centres undefined)	none
COc1ccc(-c2noc([C@@H]3C[C@H](NC(=O)c4ccc(F)cc4)CN3C)n2)cc1	none
O=C(NCCc1noc(-c2ccncc2)n1)c1ccccc1F	none
Cc1ccc(-c2noc([C@@H]3Cc4nc[nH]c4CN3C(=O)c3ccc(F)cc3)n2)cc1	none
O=C(CCC(=O)N1CC2CCCN2c2ccccc21)NCc1cccc(Cl)c1 (centres undefined)	none
CN1CCCC2(CCN(C(=O)Cc3c[nH]c(=O)n(C)c3=O)C2)C1=O (centres undefined)	none
Cc1cncc(C(=O)N2C[C@@H](COc3ccccc3)[C@H](C(N)=O)C2)c1	none
CCN(CCCNC(=O)c1cc2c(=O)n(C)c3ccccc3c2s1)c1ccccc1	none
CNC(=O)[C@@H](C1CC1)N1CCC[C@H]1C(=O)N1CCCCCC1	none
Cc1nc(-c2ccco2)cc([C@H]2CN3CC[C@H]2C[C@@H]3CNC(=O)C2CC2)n1	none
Cn1cccc1C(=O)N1CCCN(Cc2ccncc2)C(c2ccccc2)CC(=O)NCC1 (centres undefined)	Pf Dd2 growth 2.51µM
C=CCC1(CO)CCCN(C(=O)CCCOc2ccccc2)C1 (centres undefined)	none
CCn1ccc(C(=O)N2CCC3(CCC3NC(=O)COC)CC2)n1 (centres undefined)	none
COc1ccc(CC(=O)N2Cc3ccccc3CC23CCCN([S+](C)(=O)[O-])C3)cc1 (centres undefined)	none
COc1cccc(CC(=O)N2CCCN(c3cc(-c4ccccc4)[nH]n3)CC2)c1	none
O=C(Nc1cccc(Cl)c1)C1=NO[C@@H]2CN(c3ccccn3)C[C@H]12	none
CC(C)=CCC1(CO)CCCN(Cc2cc(=O)n3cc(C)sc3n2)C1 (centres undefined)	none
CCOc1ccc2oc(=O)cc(CN3CCN(c4ccccc4)CC3)c2c1	none
O=C(Cc1ccccc1)N1Cc2ccccc2CC2(CCCN2Cc2ccncc2)C1 (centres undefined)	Pf Dd2 growth 8.9µM
CCCOc1ccc(C2c3c(oc4ccccc4c3=O)C(=O)N2c2ccc(C)cn2)cc1OCC (centres undefined)	none
CC(C)NC(=O)c1onc(-c2ccc(F)cc2)c1[C@H](C)O	none
O=C1CO[C@H]2CN(c3ncccn3)C[C@H]2N1CC1CCCCC1	none
Cc1nc(CC2CCN(Cc3cc4n(n3)CCNC4)CC2)no1	none
CS(=O)(=O)N1CCCC(C(=O)NCCN2CCOCC2)CCNC(=O)CC1 (centres undefined)	none
CCCCCC(=O)Nc1nc2c(s1)C[C@@H]1[C@](C)(CO)[C@H](O)CC[C@@]1(C)[C@@H]2CC(=O)NCc1cc(F)cc(F)c1	Pf Dd2 growth 7.9µM
CN(Cc1ccc(F)cc1)c1ccc2ncc(Nc3ccc4c(c3)OCCO4)n2n1	Pf Dd2 growth 5.6µM
Cc1ccc(CN2CCSc3ccc(C(=O)N4CCN(c5cccc(C)c5C)CC4)cc32)cc1	Pf Dd2 growth 6.31µM
Cc1ccc(NC(=O)Cn2c(SCc3cccc(F)c3)nc3ccncc32)c(C)c1	none
COc1cccc([C@@H]2CN(C(=O)c3n[nH]c4c3CCCC4)C[C@H]2C(=O)O)c1	none
COC(=O)N1CCn2ncc(C(=O)Nc3ccc(Cl)cc3Cl)c2C1	none
COc1ccc(-c2onc(C)c2C(=O)N(C)Cc2cc(OC)c(OC)c(OC)c2)cc1	Pf Dd2 growth 10µM
CCCSc1nc2ccccc2c(=O)n1-c1ccccc1OC	none
COc1ccc(-c2onc(C)c2C(=O)NCc2c(OC)cc(OC)cc2OC)cc1	none
CC1(COCC2CC2)COc2ccc(C(=O)NCc3cccc(F)c3)cc2N1 (centres undefined)	none
CCOc1ccccc1NC(=O)Nc1nnc(N2CCCCCC2)s1	none
COc1ccc(C(=O)NC2CC2)c(OC2CCN(Cc3cccc(SC)c3)CC2)c1	none
Cc1c(Cl)cccc1NC(=O)N1CCC(OC2CCN(S(C)(=O)=O)CC2)CC1	none
CS(=O)(=O)N1CCC(OC2CCN(C(=O)Nc3cccc(Cl)c3)CC2)CC1	none
COc1ccc(-c2n[nH]c3c2CC(=O)N(Cc2ccccn2)C3)cc1F	none
Cc1nc(-c2cccs2)cc([C@H]2CN3CC[C@H]2C[C@@H]3CNC(=O)CSCC(=O)O)n1	none
Cc1ccc(N2CCN(C(=O)c3ccc4c(c3)N(C)C3CCCCN3C4=O)CC2)cc1 (centres undefined)	none
COC(=O)CNC(=O)c1cc(-c2cccnc2)c2nncn2n1	none
COC(=O)[C@]1(C)C[C@H](C(=O)NC(C)(C)CO)[C@H](c2ccccc2Cl)N1C	none
Cc1ccc(SC2CCN(Cc3cc4n(n3)CCNC4)CC2)cc1	Pf Dd2 growth 10µM
